# Assay results as given in PubChem BioAssay (NCATS).
# Inconclusive results are not listed. Values without a mark were called inactive. The source made the active and inactive calls. The call rests on the fitted dose curve; in most records, active means well fitted cell-killing curve with a large enough effect; inconclusive means small, poorly fitted or top-dose-only effect; inactive means no such curve, though single readings can be large or run the other way.
# Experiment: qHTS of pediatric cancer cell lines to identify multiple opportunities for drug repurposing: Primary screen for MG 63 (6-TG R) cells (AID 1347105); further: nearly all actives have a fitted effect of over 50% in size
# Conditions: MG 63 (6-TG R) viability, CellTiter-Glo, 48 h; series mostly up to 46 µM; activity change, negative = cytotoxic: at the top concentration
# Text: Drug repurposing or repositioning has been offered as a strategy for drug development in oncology programs. This approach has special potential for childhood cancers and other rare or orphan diseases, where the expected return on new drug development has been a disincentive to pharmaceuticals. […] In this project we exploit the poly-pharmacology of drugs to discover new indications via phenotypic screening of a panel of 19 well-characterized cell lines derived from solid tumors seen in children and adolescents. The goal is to identify approved drugs with previously unrecognized anticancer properties that has the potential to reveal new mechanisms and biological processes involved in carcinogenesis or drug resistance. We employed a titration-based paradigm (quantitative high-throughput screening or qHTS), where all compounds were tested at multiple concentrations for their effect on cell viability. Concentration-response curves (CRCs) were derived directly from the primary screen, and both potency and efficacy values were used to identify compounds with robust bioactivity profiles. We screened the NIH Chemical Genomics Center (NCGC) Pharmaceutical Collection (NPC) and Mechanism Interrogation Plate (MIPE) small molecule collections of approved and investigational compounds against these cell lines; and measured metabolically active cells after 48 hours of compound treatment as a proxy for cell viability. […] Assay Submitter: Nathalia J. Martinez, National Center for Advancing Translational Sciences, National Institutes of Health, Rockville, MD, USA; email: natalia.martinez@nih.gov Shen, M et al. Quantitative high-throughput phenotypic screening of pediatric cancer cell lines identifies multiple opportunities for drug repurposing. Oncotarget 2017 Dec 19;9(4):4758-4772. PMID 29435139.
# The cells were obtained from University of North Carolina (UNC), Pediatric Preclinical Testing Program (PPT), and Coriell Institute (CI). qHTS cell viability assay: Cells were assayed in growth media at a density of 500-1,000 cells/well. Five microliters of cells were dispensed into 1,536-well, white, solid-bottom, TC-treated plates (Greiner Bio One) using a multidrop dispenser and incubated at 37 degrees C, 5% CO2, under a humidified atmosphere for 5 hours. Twenty-three nanoliters of compounds and controls (neutral control DMSO or positive control bortezomib at final concentration of 2.3 µM) were subsequently transferred by Kalypsys pintool. For primary screens, the MIPE collection was tested at 11-point dilutions (final concentrations range from 0.78 nM to 46 µM) and the NPC collection at 8-point dilutions (final concentrations range from 0.59 nM to 46 µM). Compounds tested in follow-up screens were assayed at 11-point dilutions. Cells were incubated for 48 hours, followed by addition of 3 µL of CellTiter-Glo (Promega). After a 15 min incubation at room temperature, samples were analyzed for luminescence intensity using a ViewLux High-throughput CCD imager equipped with clear filters.
# On the % scale 0 is the no-effect control and ±100 the full control effect; potency means the concentration at half of the fitted maximal effect.
SMILES,"activity change, negative = cytotoxic",Potency
O=c1cc(CN2CCOCC2)occ1OCCCCCSc1ccnc2cc(C(F)(F)F)ccc12,-3%,–
Cc1ccc(C(=O)Nc2cccc(C(F)(F)F)c2)cc1Nc1nc(-c2cccnc2)nc2c1cnn2C,–,18.7 µM (active)
O=C1NC(=O)C(c2ccccc2)(c2ccccc2)N1,-15.1%,–
Cn1cc(C=C2C(=O)Nc3cccnc32)c2ccccc21,21.1%,–
CC1(C)S[C@H]2[C@H](NC(=O)[C@@H](N)c3ccc(O)cc3)C(=O)N2[C@@H]1C(=O)O,–,3.72 µM (active)
COc1cc(O)c2c(c1)C(=O)c1cc(C)cc(O)c1C2=O,-5.94% [at 16.1 µM],–
CNC1CCC(N(Cc2cccc(-c3ccncc3)c2)C(=O)c2sc3c(F)ccc(F)c3c2Cl)CC1 (stereo not given),–,23.5 µM (active)
COc1ccc(C2CC(c3ccccc3)=NN2c2ccc(S(N)(=O)=O)cc2)cc1 (stereo not given),5.96%,–
CC(C)C(=O)Oc1ccc(CO)cc1[C@H](CCN(C(C)C)C(C)C)c1ccccc1,-14.4%,–
O=C(O)CCc1nc(-c2ccccc2)c(-c2ccccc2)o1,-24.1%,–
CC(C(=O)O)c1ccc(-c2ccccc2)c(F)c1 (stereo not given),-10.1%,–
COc1cc(N2CCC(N3CCN(C)CC3)CC2)ccc1Nc1ncnc(Nc2ccccc2S(=O)(=O)C(C)C)n1,-75.1%,–
CN(C[C@@H]1COCCO1)S(=O)(=O)Nc1ccc2ccc3ncc(-c4cnn(C)c4)cc3c(=O)c2c1,-19.6%,–
CC(C)NCC(O)COc1cccc2[nH]ccc12 (stereo not given),-23%,–
Cc1c[nH]c(C=C2C(=O)Nc3ccccc32)c1CCC(=O)O,-14.6%,–
O=c1c(-c2ccc(O)cc2)coc2cc(OC3O[C@H](CO)[C@H](O)[C@H](O)[C@H]3O)cc(O)c12 (stereo not given in full),-43.2%,–
O=C(O)Cc1cccc2ccccc12,–,inactive
COc1ccc(-c2coc3cc(O)ccc3c2=O)cc1,-3.94%,–
CC(C)(C)COc1ccc(-n2cc(C(=O)O)cn2)cc1C#N,-10.5%,–
COc1ccc(-n2c(C)c([N+](=O)[O-])c3ccc(O)cc32)cc1,-0.507%,–

SMILES,"activity change, negative = cytotoxic",Potency
CC(C)[C@H](CO)Nc1nc(Nc2ccc(C(=O)O)c(Cl)c2)c2ncn(C(C)C)c2n1,-23.8%,–
CC(C)OC(=O)CCCC=CC[C@@H]1[C@H](C=C[C@@H](O)COc2cccc(C(F)(F)F)c2)[C@H](O)C[C@@H]1O,-13.1%,–
CCCCCN(C)CCC(O)(P(=O)(O)O)P(=O)(O)O,-11.2%,–
Cc1ccc(F)c(NC(=O)Nc2ccc(-c3cccc4[nH]nc(N)c34)cc2)c1,-30.1%,–
Oc1ccc(C2=Cc3ccc(O)cc3OC2)cc1,-28.5%,–
Cc1ccc([C@@H]2O[C@H](CO)[C@@H](O)[C@H](O)[C@@H]2O)cc1Cc1ccc(-c2ccc(F)cc2)s1,-32.4%,–
NC1=N[C@@]2(c3cc(NC(=O)c4ccc(F)cn4)ccc3F)COC[C@@H]2CS1,–,23.5 µM (active)
c1ccc2c(Cc3c[nH]c4ccccc34)c[nH]c2c1,–,5.9 µM (active)
CC(C)(C)OC(=O)N[C@H]1CCCCCC=C[C@@H]2C[C@@]2(C(=O)NS(=O)(=O)C2CC2)NC(=O)[C@@H]2C[C@@H](OC(=O)N3Cc4cccc(F)c4C3)CN2C1=O,17.5%,–
O=C1c2ccccc2-[n+]2ccc3c([nH]c4ccccc43)c21,–,2.96 µM (active)
CON=C(C(=O)N[C@@H]1C(=O)N2C(C(=O)OCOC(=O)C(C)(C)C)=C(C=Cc3scnc3C)CS[C@H]12)c1csc(N)n1,1.19%,–
Oc1ccc(C2CCN(c3ccnc4ccccc34)CC2)cc1O,-14.9%,–
CC(=O)c1ccc(S(=O)(=O)NC(=O)NC2CCCCC2)cc1,17.4%,–
CCN(CC)C(=O)c1ccc(O)c(OC)c1,-24.8%,–
OC[C@H]1O[C@@H](n2cnc3c2NC=NC[C@@H]3O)C[C@H]1O,-18.7%,–
Nc1ncnc2ccccc12,-10.5%,–
O=c1cc(N2CCOCC2)oc2c(-c3cccc4c3sc3ccccc34)cccc12,–,14.8 µM (active)
COc1ccc(-c2cc(=O)c3c(O)cc(O)cc3o2)cc1O,-5.43%,–
CC[C@@]1(O)C[C@H](O[C@H]2C[C@H](N(C)C)[C@H](O[C@H]3C[C@H](O)[C@H](O[C@H]4CCC(=O)[C@H](C)O4)[C@H](C)O3)[C@H](C)O2)c2c(cc3c(c2O)C(=O)c2c(O)cccc2C3=O)[C@@H]1C(=O)OC,-10.2%,–
OC[C@@H](O)[C@H](O)[C@H](O)[C@@H](O)CO,–,inactive
